Compounds without any hit were thinned out: in the full panel of roughly 83,000, 20% have a hit.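 Interpretation: 100, growth as untreated; towards 0, rising growth inhibition; 0, no net growth; 0 to -100, cell death. Compounds scoring below 10 were considered active.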 Values without a mark were called inactive. Active and inactive are the calls of the source.

The experiment concerns HL-60(TB) leukemia. In words: NCI-60 one-dose screen, 48 h (100 = growth as untreated, 0 = no growth, -100 = all killed). Particulars: 10 µM unless noted.
For the compound `O=C1c2ccccc2C(=O)c2c1ccc1c(=O)n(-c3ccccc3C(F)(F)F)nnc21`, the growth is -42% (active). The result for `O=C(/C=C/c1cccc(Cl)c1)c1cccc(OCCCCOc2cccc(C(=O)/C=C/c3cccc(Cl)c3)c2)c1` reads 84.6%; that for `C=C1CC[C@@H]2[C@](C)(COC(C)=O)[C@H](OC(C)=O)CC[C@@]2(C)[C@@H]1CC(NCc1ccccc1)C1=CCOC1=O` (stereo not given in full), -9.93% (active); that for `O=C1c2ccc3c4c(ccc(c24)C(=O)N1CCNCc1ccccc1)C(=O)N(CCNCc1ccccc1)C3=O`, -34.6% (active). Regarding `C[C@@H]1CC[C@@H]2[C@@H]1[C@H](OC(=O)/C=C/c1ccccc1)[C@]1(c3ccccc3)C[C@@H](NC(=O)CO)[C@@]2(C)O1`, the growth is 97.7%. Regarding `CCCCN1c2nc3ccccc3cc2Sc2cc3ccccc3nc21`, the growth is 101%. For `Cn1c2c(c(=O)[nH]c1=O)NC1=C(C(=O)c3ccccc31)C1(C=C(O)c3ccccc31)N2` (stereo not given), the growth was 109%.

For the compound `CN1Cn2c(ccc2C(F)(F)F)C(=O)CS1(=O)=O`, the growth was 108%.

Consider `COc1cnc2c(c1)C(=O)c1c-2n(CCCN2CCOCC2)c(=O)c2cc(Cl)ccc12`, for which the growth is -4.61% (active).

For `CC1=C(C)C(=O)C(C(C)C2=C(C)C(=O)C(C)=C(C)C2=O)=C(C)C1=O`, the growth is 42.5%. As for `CCCCC(CC#N)(CCC)CCC`, the growth is 104%. With `COc1cccc(NC(=O)c2sc3nc4c(cc3c2N)CN(Cc2ccccc2)CC4)c1`, the growth was 50.1%. With `CC1(C)C(=O)/C(=C\c2cccnc2)C[C@]2(C)[C@H]3CC[C@@H]4[C@H]5[C@H](C(=O)/C=C/c6cccnc6)CC[C@]5(C(=O)O)CC[C@@]4(C)[C@]3(C)CC[C@@H]12`, the growth was 0.806% [100 µM] (active). Take `COc1ccc(-c2nnc(COc3ccc(NS(=O)(=O)c4ccc(OC)cc4)cc3F)o2)cc1`: the growth was 76.6%. The result for `O=C(COc1cccc(/C=C2\Cc3ccc(Cl)cc3C2=O)c1)Nc1nccs1` reads 62.2%; that for `CCOc1ccc(C(CN2CCOCC2)C(C)=O)cc1OC` (stereo not given), 84.7%. The result for `Cc1ccc(Nc2nccc(N(C)c3ccc4c(C)n(C)nc4c3)n2)cc1S(N)(=O)=O` reads 5.08% (active); that for `CCC(=O)OC1CCC2C3CCC(=O)OC3C(C)(CCC(=O)O)CC12C` (stereo not given), -23.2% (active). Take `O=C1C(c2c(O)[nH]c3ncccc23)=Nc2ccccc21`: the growth was 173%. For `CCNc1ncnc2n[nH]nc12`, the growth was 94.8%.

`CCN(CC)CCCNc1cc(OC)c(OC)c2cccnc12`: the growth was 29.2%. As to `COc1cc(-c2nc(NC(C)=O)sc2-c2ccnc(NCCNS(=O)(=O)c3ccccc3)n2)ccc1Cl`, the growth is -22.3% (active). As for `Cc1cc2nc(-c3c(-c4ccc(F)cc4)nc4sccn34)[nH]c2cc1C`, the growth was 87.3%. As to `COc1ccc(/C=C/C(=O)c2ccc(B(O)O)cc2)cc1O`, the growth is 37.7%. As for `CCCCSc1ncnc2c1ncn2C1CCCCO1` (stereo not given), the growth is 90.4%. The result for `Fc1ccc(-c2nnc(/C=C/c3cn(-c4ccccc4)nc3-c3ccccc3)o2)cc1` reads 94.2%; that for `CC1(C)C2CCC1(C)C1(C2)OCCS1` (stereo not given), 91.3%; that for `COc1ccc(OC)c(/C=C/c2nc(SC)n(-c3ccc(Cl)cc3)n2)c1`, 65.7%. Regarding `Nc1nc2ccccc2c2c(=O)c3cccc(Cl)c3sc12`, the growth was 93.7%. The result for `Cc1ccc2oc(=O)cc(-c3sc(N4CCCCC4)nc3-c3ccccc3)c2c1` reads 95%; that for `C[C@@H](C[C@H](CCO)c1ccccc1)c1ccc2ccccc2c1`, -38.5% (active); that for `COc1cc2nc3cc([N+](=O)[O-])ccc3c(NCCNCC(C)O)c2cc1OC` (stereo not given), -16.8% (active). For `CCCCCCCCCCN(CCCCCCCCCC)CC(=O)c1ccc2cc(Br)c3ccccc3c2c1`, the growth was -62.2% (active). The result for `O=C1C=CC(=O)N1c1cc(Cl)c(Cl)cc1Cl` reads 80.4%; that for `O=c1[nH]c(-c2ccccc2)nc(CN2CCCCC2)c1O`, 84.4%; that for `Cc1cc(C(=O)Nc2cc(Oc3ccc4nc(NC(=O)C5CC5)cn4n3)ccc2C)n(C)n1`, 7.21% (active). As to `Nc1cc(Br)c(-c2nn3c(CCC(=O)c4nc5ccccc5[nH]4)nnc3s2)c(Br)c1`, the growth was 100%. As for `c1cnc2ccc3ncccc3c2c1`, the growth was 98.9%.

For the compound `Cc1cc2c(cc1[N+](=O)[O-])NC(CNC(C)C)CC2` (stereo not given), the growth is 90.9%. As for `COc1ccc(CCN2C(=O)/C(=C/c3ccc(C4Oc5ccccc5C5CC(c6ccccc6)=NN54)cc3)SC2=S)cc1` (stereo not given), the growth was 97.7%.
